Compound activity as filed in PubChem.
Shown are actives, neighbours in structure and some others; about 9.5% of the full set was active somewhere.
SARS PLP yeast = SARS-CoV PLP inhibition in yeast | S. cerevisiae expressing SARS-CoV PLpro, growth rescue | 330,000 compounds, 0.19% hits | Potency, µM (top dose mostly 32.9 µM), for inactives: at the highest dose activity, positive = growth rescue, usual class: activators | AID 485353; calls by dose curve; note: 0% is about no effect; nearly all actives have a fitted effect of over 55% in size
Pf growth 48h = inhibits P. falciparum growth in the first generation, 48 h. P. falciparum luciferase growth in erythrocytes, 48 h. Potency, µM (titrated, usually from 28.7 µM), for the others: top-dose activity change, negative = inhibition, most hits filed as inhibitors. 310,000 compounds, 5.9% hits; note: % is set by controls: 0 for no effect and ±100 for the full control effect
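Compounds are pin-transferred into medium, infected erythrocytes (2% hematocrit, 0.1% parasitemia final) are added, and plates sit one parasite generation at 37 C in 5% CO2. Detection reagent is then added and luminescence measured.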
RE007 growth inh = less growth of the S. pombe RE007 Vpr strain. S. pombe RE007 Vpr strain, BacTiter-Glo ATP luminescence, 24 h. Potency, µM (titrated, usually from 92.2 µM), without a hit: top-dose activity change, negative = less growth, usual class: inhibitors. 360,000 compounds, 0.21% hits; active = well fitted falling curve with a large enough effect; inconclusive = small, poorly fitted or top-dose-only effect; inactive = no such curve, though single readings can be large or run the other way; note: % is set by controls: 0 for no effect and ±100 for the full control effect; nearly all actives have a fitted effect of over 50% in size
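Fission yeast strain RE007, carrying one chromosomally integrated HIV-1 vpr copy, was seeded at OD 0.01 in PMG+AL medium with 23 nL pinned compound. After 24 h at 30 °C and 99% humidity, viability was read by BacTiter-Glo luminescence.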
Pf growth 96h = P. falciparum growth inhibition at 96 hour, primary screen for plastid delayed-death inhibitors. P. falciparum luciferase reporter growth, 96 h. Potency, µM (series often up to 28.7 µM), inactives show at the highest dose activity change, negative = inhibition, actives largely listed as inhibitors. 320,000 compounds, 6.9% hits. AID 504834; note: % is set by controls: 0 for no effect and ±100 for the full control effect
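Erythrocytes infected with luciferase-expressing P. falciparum were dispensed at 2% hematocrit and 0.05% parasitemia (final), then incubated with compounds 96 hours at 37 C in 5% CO2. Luminescence after detection reagent addition reported growth.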
NS1 inh = influenza NS1 inhibition | 270,000 compounds, 0.4% hits | AID 2326 | Potency, µM (doses to about 46.1 µM), for the others: at the top dose activity, positive = more growth; calls by dose curve; note: actives are rising curves; nearly all actives have a fitted effect of over 50% in size
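Read-out: OD600 growth recovery of NS1-expressing budding yeast. Cells grown overnight at 30C in -URA glucose medium, washed, resuspended and diluted 1:100 in 2% galactose assay medium, pH 6.0. Same strain lacking NS1 served as positive control.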
* = called active by the depositor; ? = inconclusive; . = no result given; [ ] = another dose, or the depositor's remark. Unless noted, calls come from the whole dose curve; as a rule, active = well fitted inhibition curve with a large enough effect; inconclusive = small, poorly fitted or top-dose-only effect, or another doubt; inactive = no such curve, though single readings can be large or run the other way. Potency is the fitted concentration of half-maximal effect.

SMILES	SARS PLP yeast	Pf growth 48h	RE007 growth inh	Pf growth 96h	NS1 inh
CCOC(=O)NC1(C(F)(F)F)NC(=O)N(c2cccc(C(F)(F)F)c2)C1=O (configuration not stated)	11%	6%	22%	?	5%
CCCn1c(CCC(=O)O)ccc1-c1ccc(F)cc1	-6%	12%	12%	9.3µM*	-31%
CCc1cc(C(=O)N(C)CC(=O)Nc2c(Cl)cccc2Cl)sc1C	-4%	?	-13%	-88%	.
O=[N+]([O-])c1ccccc1S(=O)(=O)N1CCN(c2ccccc2)CC1	-6%	10%	-8%	0%	-11%
CC1(C)Oc2ccc(C(=O)Nc3ccccc3)cc2N(CC#N)C1=O	1%	-5%	8%	2.9µM*	-5%
COc1ccc(-c2nnc(SCc3ccc(C(=O)O)cc3)n2N)cc1	-1%	53%	-1%	5%	5%
Cn1c(-c2ccsc2)c(-c2cccs2)c2cc(-c3ccc4cc[nH]c4c3)ccc21	0%	2.1µM*	-12%	?	.
CCCN(CCC)C(=O)Cn1c(=O)n(CCC(=O)NCCc2ccccc2)c(=O)c2ccccc21	1%	.	11%	9.3µM*	7%
CC(C)C[C@H](NC(=O)c1[nH]cnc1C(=O)N[C@@H](Cc1ccccc1)C(=O)OCc1ccccc1)C(=O)OCc1ccccc1	0%	?	-5%	?	?
O=C(NCCN1CCCCC1)c1cc(Cl)ccc1Cl	1%	0%	-6%	4.7µM*	-5%
CNC(=S)N(CCc1c(C)[nH]c2ccc(C)cc12)Cc1ccc(OC)c(OC)c1	-11%	?	-9%	10µM*	25%
CCN1CCCC1CNCc1cccc(OC)c1OCc1ccccc1F (configuration not stated)	-2%	.	4%	?	21%
Cc1ccc(S(=O)(=O)N2CCC(=O)N(C(COCc3cccc(C)c3)C(C)C)CC2)cc1 (configuration not stated)	6%	10µM*	-7%	13µM*	-17%
Cc1ccc(-c2cc(O)cc3sc(=O)oc23)cc1C	-4%	?	40µM*	-29%	-48%
Cc1cc(N2CCCCCC2)nc(-c2ccccc2O)n1	-12%	-26%	-6%	.	-47%
CC[C@@H](Nc1ncnc2nc[nH]c12)C(=O)O	.	.	.	.	-3%
COc1cc(C(=O)NCC(=O)NCC2COc3ccccc3O2)cc(OC)c1OC (configuration not stated)	-3%	14%	7%	-26%	.
CN(C)c1ccc(/C=C/c2cccc[n+]2[O-])cc1	0%	148%	-3%	249%	-4%
CN(Cc1cccc2ccccc12)Cc1cccc2ccccc12	.	.	.	.	-7%
CS(=O)(=O)c1ccc2nc(NC(=O)CCNC(=O)c3ccccc3Cl)sc2c1	-2%	10µM*	3%	-104%	.
COCc1ccc(-c2ccc3c(c2)c(C#Cc2ccsc2)c(-c2cc(OC)cc(OC)c2)n3C)cc1	7%	?	-4%	?	.
COc1ccc(C(C(=O)NC(C)(C)C)N(Cc2cccnc2)C(=O)CCC(=O)Nc2cc(C)on2)cc1 (configuration not stated)	2%	?	-3%	?	-6%
Cc1cc(C(=O)NNC(=O)c2ccc(Cl)c(S(N)(=O)=O)c2)c(C)o1	2%	.	19%	.	.
COc1cccc(/C=N/NC(=O)Cn2cnc3c2c(=O)n(C)c(=O)n3C)c1	0%	19%	-17%	41%	9%
CCCNC(=O)OC[C@H]1O[C@H](CCO/N=C(\C)CCN2CCc3nc(-c4ccccc4)c(-c4ccccc4)cc3C2)C=C[C@@H]1Oc1ccc(OC)cc1	-7%	5.9µM*	.	4.7µM*	26%
SMILES	SARS PLP yeast	Pf growth 48h	RE007 growth inh	Pf growth 96h	NS1 inh
COc1ccc(C[C@H]2CN3C(=NC[C@@H]3Cc3ccc(O)cc3)N2CCNC(=O)c2ccc(C)c(Br)c2)cc1	0%	3.7µM*	15%	1.2µM*	3%
O=C(O)[C@@H]1[C@@H](C(=O)NCc2ccccn2)[C@@H]2C=C[C@@H]1O2	.	.	.	.	-1%
COC(=O)c1ccc(CSc2ncnc3c2nnn3-c2ccc(F)cc2)o1	-3%	1µM*	5%	20%	2%
Cc1nn(CC(=O)Nc2c(C)n(C)n(-c3ccccc3)c2=O)c(C)c1[N+](=O)[O-]	0%	10%	-17%	?	.
O=C(CCOc1ccccc1)Nc1ccnn1C1CCN(C(=O)CCC(F)(F)F)CC1	-7%	?	0%	12µM*	-4%
COC(=O)N1CCc2c(sc(NC(=O)C3COc4ccccc4O3)c2C(N)=O)C1 (configuration not stated)	2%	15µM*	-9%	?	.
O=C(NC1CCCC1)C1C2C=CC(C2)C1C(=O)N1CCOCC1 (configuration not stated)	1%	10%	7%	9.3µM*	0%
CC(=O)c1ccc(NC(=O)COC(=O)CCC2CCCC2)cc1	-8%	.	-14%	.	.
CC(=O)N1CCN(c2ccccc2NC(=O)COc2cc(C)ccc2C(C)C)CC1	-5%	?	10%	.	-18%
COc1cccc(NC(=S)N2CCN(S(C)(=O)=O)CC2)c1	0%	12%	4%	4.1µM*	7%
O=[N+]([O-])c1cc([N+](=O)[O-])c(Oc2ccccc2F)cc1NN1CCCCC1	5%	0%	7%	-26%	3%
Nc1c(C(=O)NCC2CCCO2)c2nc3ccccc3nc2n1Cc1ccco1 (configuration not stated)	0%	9.3µM*	10%	-10%	8%
O=C(Cn1cc[n+](CC(=O)c2ccc(Cl)cc2Cl)c1)c1ccc(Cl)cc1Cl	0%	?	-8%	?	10%
N=C(N)SC(c1ccccc1)c1ccccc1	.	.	.	.	-6%
c1ccc(CCCNc2ncccn2)cc1	-17%	69%	-16%	3.3µM*	3%
CCCC(CCC(=O)Nc1cc([N+](=O)[O-])ccc1O)C(=O)O (configuration not stated)	3%	35%	21%	29%	.
CCCCCCOc1ccc(/C(C)=N/NC2=NCCN2)cc1	-7%	?	35µM*	-8%	-121%
O=C(Nc1nc2ccccc2n1Cc1ccc(Cl)cc1)c1ccco1	-26%	12µM*	1%	-20%	8%
